Source: PubChem BioAssay
CYP2C9 inhib – blocks human cytochrome P450 2C9. CYP2C9 Supersomes, luciferin-H conversion, luminescence. inhibition, % at 5 µM. AID 777. P11712. 20% of 96,000 active;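 active means blocking of liver enzyme CYP2C9 beyond about 50% at 5 µM, limit read from the data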
Cav32 inh – human Cav3.2 channel inhibition, primary screen; B-score at 10 µM; AID 449739; Cav3.2-expressing cells, Fluo-4 calcium fluorescence FDSS; hits give low values; 4% of 100,000 active; O95180;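 active means single-dose well whose peak fluorescence ratio is a statistical outlier from its plate by either plate-standardised score or position-corrected B-score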
CYP2C9 act – activators of human CYP2C9 | recombinant CYP2C9, luciferin-H conversion, luminescence; hits give high values; factor 1 = untreated enzyme, 0 = blocked | 1.4% of 96,000 active | P11712 | activation factor at 5 µM;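 active means activation factor of 2 or more for CYP2C9 at a 5 µM dose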;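 further: 0 = sulfaphenazole-blocked wells and 1 = vehicle-only wells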
CYP2C19 inhib – inhibitors of human CYP2C19 | P33261 | CYP2C19 Supersomes, luciferin-H EGE luminescence, 30 min | inhibition, % at 5 µM | 21% of 96,000 active;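 active means CYP2C19 inhibition above a set limit at 5 µM in the primary screen, cut at about 50% in these data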;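 further: plate controls were negative control wells for no effect and 2.5 mM tranylcypromine positive control for full effect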
Target sequence (P33261 whole entry, looked up): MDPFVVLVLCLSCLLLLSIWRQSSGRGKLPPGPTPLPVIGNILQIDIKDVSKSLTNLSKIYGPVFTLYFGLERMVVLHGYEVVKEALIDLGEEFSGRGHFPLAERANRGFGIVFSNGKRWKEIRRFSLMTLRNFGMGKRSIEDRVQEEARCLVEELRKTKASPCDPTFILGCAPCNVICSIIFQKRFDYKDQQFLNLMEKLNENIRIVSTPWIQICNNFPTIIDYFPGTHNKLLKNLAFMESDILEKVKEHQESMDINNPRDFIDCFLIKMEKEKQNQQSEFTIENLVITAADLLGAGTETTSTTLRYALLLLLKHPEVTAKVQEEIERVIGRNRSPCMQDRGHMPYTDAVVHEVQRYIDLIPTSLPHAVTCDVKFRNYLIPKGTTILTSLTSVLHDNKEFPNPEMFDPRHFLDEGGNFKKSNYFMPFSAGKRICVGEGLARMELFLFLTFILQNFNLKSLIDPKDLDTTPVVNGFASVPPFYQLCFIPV
CYP2C19 activ – increases human CYP2C19 enzyme activity; P33261; recombinant CYP2C19, luciferin-H EGE luminescence; hits give high values; 0 = fully inhibited enzyme, 1 = untreated enzyme; activation factor at 5 µM; 96,000 tested, under 10 active; AID 1025;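 active means activation factor of at least 2 at 5 µM in the primary screen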;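 further: 0 = wells with 2.5 mM tranylcypromine and 1 = vehicle-only wells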
Numbers without * were called inactive. In the library only some 27% were active in any assay of this set; here they are far more common.

O=C(NC1CCCCCC1)C1CCCN(S(=O)(=O)c2cnc[nH]2)C1 (configuration not stated) was read as CYP2C9 inhib 45.2, Cav32 inh 0.342, CYP2C9 act 0.5, CYP2C19 inhib 83.3* and CYP2C19 activ 0.2.
Screening O=c1/c(=C\c2ccc(O)cc2)sc2n1C(c1ccccc1)C(c1ccccc1)=NN=2 (configuration not stated) returned CYP2C9 inhib 56.5*, Cav32 inh -3.03, CYP2C9 act 0.4, CYP2C19 inhib 24.2 and CYP2C19 activ 0.8.
`CC(NC(=O)C1(C)CC1(Br)Br)C(C)(C)C` (configuration not stated) gave CYP2C9 inhib -3.2, Cav32 inh 1.49, CYP2C9 act 1, CYP2C19 inhib 6.4 and CYP2C19 activ 0.9.
Screening COc1ccccc1NC(=O)CCC(=O)O returned CYP2C9 inhib 55.6*, Cav32 inh -0.0572, CYP2C9 act 0.4, CYP2C19 inhib 13.5 and CYP2C19 activ 0.9.
`O=C(CCCn1c(=S)[nH]c2ccccc2c1=O)NCc1ccco1` gave CYP2C9 inhib -10.6, Cav32 inh -0.466, CYP2C9 act 1.1, CYP2C19 inhib 6.8 and CYP2C19 activ 0.9.
For N#Cc1nc(COc2ccc(Cl)cc2)oc1N1CCN(Cc2ccccc2)CC1 the results were CYP2C9 inhib 53.2*, Cav32 inh -2.56, CYP2C9 act 0.5, CYP2C19 inhib 39.6 and CYP2C19 activ 0.6.
Screening C/C=C/c1ccc(OCCCn2cncn2)c(OC)c1 returned CYP2C9 inhib 50.1*, Cav32 inh 0.571, CYP2C9 act 0.5, CYP2C19 inhib 89.0* and CYP2C19 activ 0.1.
Screening COc1ccc(-c2ccc(SCC(=O)Nc3cc(C)on3)nn2)cc1OC returned CYP2C9 inhib 34.8, Cav32 inh -0.000564, CYP2C9 act 0.7, CYP2C19 inhib 3.3 and CYP2C19 activ 1.
Screening CCOC(=O)Nc1sc2nc(C)cc(C)c2c1-n1cccc1 returned CYP2C9 inhib 65.6*, Cav32 inh 0.841, CYP2C9 act 0.3, CYP2C19 inhib 45.3 and CYP2C19 activ 0.5.
Screening Cn1c2ccccc2c2c(C(=O)NCc3ccco3)cn(C3CCCCC3)c(=O)c21 returned CYP2C9 inhib 45.4, Cav32 inh -1.52, CYP2C9 act 0.5, CYP2C19 inhib 20.4 and CYP2C19 activ 0.8.
Screening Cc1ccc(CSCC(=O)N2CCOCC2)cc1 returned CYP2C9 inhib -15.4, Cav32 inh 0.00298, CYP2C9 act 1.2, CYP2C19 inhib 74.9* and CYP2C19 activ 0.3.
Screening COc1ccc(CCn2c(N)c(S(=O)(=O)c3cccs3)c3nc4ccccc4nc32)cc1OC returned Cav32 inh 1.1.
Cc1cc(C(=O)COC(=O)C2=NNC(=O)CC2)c(C)n1-c1ccccc1 was read as CYP2C9 inhib 31.7, Cav32 inh 0.468, CYP2C9 act 0.7, CYP2C19 inhib 50.1* and CYP2C19 activ 0.5.
Screening CCOC(=O)c1c(C)c(C(=O)N(C)C2CCCCC2)c(C)n1C returned CYP2C9 inhib 47.6, CYP2C9 act 0.5, CYP2C19 inhib 53.6* and CYP2C19 activ 0.5.
Screening COC(=O)c1sccc1NC(=O)CSc1nnnn1-c1ccccc1C returned CYP2C9 inhib -45.9, Cav32 inh -0.509, CYP2C9 act 1.5, CYP2C19 inhib -9.6 and CYP2C19 activ 1.1.
For CCN(CC)CCOC(=O)C1c2ccccc2Oc2ccccc21 the results were CYP2C9 inhib -9.4, Cav32 inh 0.807, CYP2C9 act 1.1, CYP2C19 inhib 30.0 and CYP2C19 activ 0.7.
For Cc1cccc(C(=O)Nc2ccccc2C(=O)OCc2c(C)noc2C)c1 the results were CYP2C9 inhib 86.2*, Cav32 inh -2.03, CYP2C9 act 0.1, CYP2C19 inhib 46.3 and CYP2C19 activ 0.5.
`O=C(NC(Cc1ccccc1)C(=O)OCC(=O)N1CCc2ccccc21)c1ccco1` (configuration not stated) gave CYP2C9 inhib 34.4, Cav32 inh -4.66*, CYP2C9 act 0.7, CYP2C19 inhib 5.6 and CYP2C19 activ 0.9.
`CN(C)/C=C1\C(=O)N(c2ccc([N+](=O)[O-])cc2)N=C1c1ccccc1` gave CYP2C9 inhib 28.2, Cav32 inh -0.255, CYP2C9 act 0.7, CYP2C19 inhib 13.1 and CYP2C19 activ 0.9.
NC(=O)N1CC(O)CC1C(=O)Nc1ccc(Cl)c(Cl)c1 (configuration not stated) was read as Cav32 inh -1.57.
`Cc1ccc(C)c(NC(=O)CSc2nc(C)cc(C)c2C#N)c1` gave Cav32 inh 0.808.
Screening O=C(CSc1ccc(Cl)cc1)N1CCC(c2nc3ccccc3s2)CC1 returned CYP2C9 inhib 54.5*, Cav32 inh -2.8, CYP2C9 act 0.5, CYP2C19 inhib 24.8 and CYP2C19 activ 0.8.
For CCCCn1c(CN(C)Cc2ccccc2)nc2c1c(=O)n(C)c(=O)n2C the results were CYP2C9 inhib 98.1*, Cav32 inh -2.57, CYP2C9 act 0, CYP2C19 inhib 55.1* and CYP2C19 activ 0.4.
`Cc1ccc(NC(=O)N2C(=O)C3(OCCO3)c3ccccc32)cc1` gave CYP2C9 inhib -3.6, Cav32 inh 0.699, CYP2C9 act 1, CYP2C19 inhib 59.9* and CYP2C19 activ 0.4.
For CCN(CC)CCC(c1ccc(N(C)C)cc1)c1c(O)cc(OC)cc1OC (configuration not stated) the results were Cav32 inh 0.178.
Screening C=CCn1c(CC(=O)OC)csc1=Nc1ccc(C(C)=O)cc1 returned CYP2C9 inhib 43.1, Cav32 inh -0.69, CYP2C9 act 0.6, CYP2C19 inhib 78.0* and CYP2C19 activ 0.2.
For Cc1cc(Cl)ccc1OCC(=O)Nc1ccccc1CO the results were CYP2C9 inhib 25.4, Cav32 inh -0.703, CYP2C9 act 0.7, CYP2C19 inhib 57.9* and CYP2C19 activ 0.4.
For CO/N=C/NC(=O)c1c(OC)ccnc1Oc1ccc(F)cc1 the results were CYP2C9 inhib -1.3, Cav32 inh 0.758, CYP2C9 act 1, CYP2C19 inhib 4.1 and CYP2C19 activ 1.
Screening CCOC(=O)N1CCN(c2ncnc3c2[nH]c2ccc(F)cc23)CC1 returned CYP2C9 inhib 48.7, Cav32 inh 0.213, CYP2C9 act 0.5, CYP2C19 inhib 59.6* and CYP2C19 activ 0.4.
CCOc1cc2c(cc1C(C)(C)C)NC(=O)CS2 was read as CYP2C9 inhib -10.1, Cav32 inh -0.553, CYP2C9 act 1.1, CYP2C19 inhib -0.6 and CYP2C19 activ 1.
Screening O=C1NCCCC1C(=O)N/N=C/c1ccccc1 (configuration not stated) returned CYP2C9 inhib -12.7, Cav32 inh 0.102, CYP2C9 act 1.1, CYP2C19 inhib -6.4 and CYP2C19 activ 1.1.
For O=C1CCCCCC1C1(O)C(=O)Nc2ccc(Br)cc21 (configuration not stated) the results were CYP2C9 inhib -9.4, Cav32 inh 0.356, CYP2C9 act 1.1, CYP2C19 inhib 52.3* and CYP2C19 activ 0.5.
O=C(NCCc1ccccc1F)C1CCCN1S(=O)(=O)c1ccccc1 (configuration not stated) was read as CYP2C9 inhib 25.7, Cav32 inh -0.00053, CYP2C9 act 0.7, CYP2C19 inhib 78.8* and CYP2C19 activ 0.2.
